From the supplement of paper PMC8975748
Where a name gives a salt, the structure may show the parent alone. ± gives the standard deviation of the averaged measurements.

What was measured:
[1] = tested on: Saccharomyces cerevisiae BY4741 SeMeCo community; test: mean cell size (pixel area) (pixels); higher = larger cells; conditions: 10 µM; 24 h; SM minimal medium
Procedure, shortened: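 Drug was acoustically predosed into 384-well plates to a final 10 µM in SM medium, and each well received 70 µl of Saccharomyces cerevisiae BY4741 diluted to OD600 = 0.3 from an overnight preculture at OD600 = 1.0. This four-plasmid fluorescent community carries one fluorescent marker per plasmid, and each plasmid complements one auxotrophy. After 24 h, the cells were fixed with paraformaldehyde and imaged by automated confocal microscopy, and Harmony analysis yielded mean cell pixel area per well. Each value is averaged over 3 replicates. Same SeMeCo high-content imaging drug screen: Selleck FDA-approved drugs at 10 µM, 24 h in SM medium, 384-well plates, 3 replicates.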

[2] = tested on: Saccharomyces cerevisiae BY4741 SeMeCo community; test: z-score of prototroph abundance vs DMSO median; higher = larger share of this subpopulation than in DMSO controls; conditions: 10 µM; 24 h; SM minimal medium; subpopulation (auxotrophy): Prototroph
Procedure, shortened: (§1)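 Automated confocal microscopy of paraformaldehyde-fixed cells was used to follow a Saccharomyces cerevisiae BY4741 community carrying four plasmids, each restoring one auxotrophy and encoding a distinct fluorescent protein. The community was pre-grown overnight to OD600 1.0, diluted to 0.3, and added at 70 µl to 384-well plates acoustically predosed with library drugs (10 µM final) for 24 h of growth in minimal SM medium. Single-auxotroph fluorescent strains set thresholds and autofluorescence correction, and each subpopulation's abundance was scored as a z-score against the vehicle-well median.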

[3] = tested on: Saccharomyces cerevisiae BY4741 SeMeCo community; test: z-score of subpopulation abundance vs DMSO median, subpopulation auxotrophic for L; higher = larger share of this subpopulation than in DMSO controls; conditions: 10 µM; 24 h; SM minimal medium; subpopulation (auxotrophy): L
Procedure, shortened: as §1

[4] = tested on: Saccharomyces cerevisiae BY4741 SeMeCo community; test: z-score of subpopulation abundance vs DMSO median, subpopulation auxotrophic for U; higher = larger share of this subpopulation than in DMSO controls; conditions: 10 µM; 24 h; SM minimal medium; subpopulation (auxotrophy): U
Procedure, shortened: as §1

[5] = tested on: Saccharomyces cerevisiae BY4741 SeMeCo community; test: z-score of subpopulation abundance vs DMSO median, subpopulation auxotrophic for LU; higher = larger share of this subpopulation than in DMSO controls; conditions: 10 µM; 24 h; SM minimal medium; subpopulation (auxotrophy): LU
Procedure, shortened: as §1

[6] = tested on: Saccharomyces cerevisiae BY4741 SeMeCo community; test: z-score of subpopulation abundance vs DMSO median, subpopulation auxotrophic for LM; higher = larger share of this subpopulation than in DMSO controls; conditions: 10 µM; 24 h; SM minimal medium; subpopulation (auxotrophy): LM
Procedure, shortened: as §1

[7] = tested on: Saccharomyces cerevisiae BY4741 SeMeCo community; test: z-score of subpopulation abundance vs DMSO median, subpopulation auxotrophic for HU; higher = larger share of this subpopulation than in DMSO controls; conditions: 10 µM; 24 h; SM minimal medium; subpopulation (auxotrophy): HU
Procedure, shortened: as §1

[8] = tested on: Saccharomyces cerevisiae BY4741 SeMeCo community; test: z-score of subpopulation abundance vs DMSO median, subpopulation auxotrophic for UM; higher = larger share of this subpopulation than in DMSO controls; conditions: 10 µM; 24 h; SM minimal medium; subpopulation (auxotrophy): UM
Procedure, shortened: as §1

[9] = tested on: Saccharomyces cerevisiae BY4741 SeMeCo community; test: z-score of subpopulation abundance vs DMSO median, subpopulation auxotrophic for HL; higher = larger share of this subpopulation than in DMSO controls; conditions: 10 µM; 24 h; SM minimal medium; subpopulation (auxotrophy): HL
Procedure, shortened: as §1

[10] = tested on: Saccharomyces cerevisiae BY4741 SeMeCo community; test: z-score of subpopulation abundance vs DMSO median, subpopulation auxotrophic for HLU; higher = larger share of this subpopulation than in DMSO controls; conditions: 10 µM; 24 h; SM minimal medium; subpopulation (auxotrophy): HLU
Procedure, shortened: as §1

[11] = tested on: Saccharomyces cerevisiae BY4741 SeMeCo community; test: z-score of subpopulation abundance vs DMSO median, subpopulation auxotrophic for HLM; higher = larger share of this subpopulation than in DMSO controls; conditions: 10 µM; 24 h; SM minimal medium; subpopulation (auxotrophy): HLM
Procedure, shortened: as §1

[12] = tested on: Saccharomyces cerevisiae BY4741 SeMeCo community; test: z-score of subpopulation abundance vs DMSO median, subpopulation auxotrophic for HUM; higher = larger share of this subpopulation than in DMSO controls; conditions: 10 µM; 24 h; SM minimal medium; subpopulation (auxotrophy): HUM
Procedure, shortened: as §1

[13] = tested on: Saccharomyces cerevisiae BY4741 SeMeCo community; test: z-score of subpopulation abundance vs DMSO median, subpopulation auxotrophic for LUM; higher = larger share of this subpopulation than in DMSO controls; conditions: 10 µM; 24 h; SM minimal medium; subpopulation (auxotrophy): LUM
Procedure, shortened: as §1

[14] = tested on: Saccharomyces cerevisiae BY4741 SeMeCo community; test: z-score of subpopulation abundance vs DMSO median, subpopulation auxotrophic for HLUM; higher = larger share of this subpopulation than in DMSO controls; conditions: 10 µM; 24 h; SM minimal medium; subpopulation (auxotrophy): HLUM
Procedure, shortened: as §1

[15] = tested on: Saccharomyces cerevisiae BY4741 SeMeCo community; test: z-score of subpopulation abundance vs DMSO median, subpopulation auxotrophic for H; higher = larger share of this subpopulation than in DMSO controls; conditions: 10 µM; 24 h; SM minimal medium; subpopulation (auxotrophy): H
Procedure, shortened: as §1

[16] = tested on: Saccharomyces cerevisiae BY4741 SeMeCo community; test: z-score of subpopulation abundance vs DMSO median, subpopulation auxotrophic for HM; higher = larger share of this subpopulation than in DMSO controls; conditions: 10 µM; 24 h; SM minimal medium; subpopulation (auxotrophy): HM
Procedure, shortened: as §1

| Structure (SMILES) | mean cell size [1] | z-score of prototroph abundance [2] | z-score of subpopulation abundance [3] | z-score of subpopulation abundance [4] | z-score of subpopulation abundance [5] | z-score of subpopulation abundance [6] | z-score of subpopulation abundance [7] | z-score of subpopulation abundance [8] | z-score of subpopulation abundance [9] | z-score of subpopulation abundance [10] | z-score of subpopulation abundance [11] | z-score of subpopulation abundance [12] | z-score of subpopulation abundance [13] | z-score of subpopulation abundance [14] | z-score of subpopulation abundance [15] | z-score of subpopulation abundance [16] |
| --- | --- | --- | --- | --- | --- | --- | --- | --- | --- | --- | --- | --- | --- | --- | --- | --- |
| CC[C@H](C)C(=O)O[C@H]1C[C@H](O)C=C2C=C[C@H](C)[C@H](CC[C@@H](O)C[C@@H](O)CC(=O)O)[C@H]21 [Pravastatin sodium] | 12.3 ± 0.26 | -0.86 | 2.2 | -0.09 | 1.81 | 1.93 | 0.26 | 0.47 | 0.84 | -0.65 | 0.62 | -0.32 | 0.57 | 2.71 | – | – |
| NC[C@H]1O[C@H](O[C@H]2[C@H](O[C@@H]3O[C@H](CO)[C@@H](O)[C@H]3O)[C@@H](O)[C@H](N)C[C@@H]2N)[C@H](N)[C@@H](O)[C@@H]1O [Ribostamycin Sulfate] | 12.13 ± 0.035 | 0.31 | -0.39 | 0.39 | 0.09 | – | -0.5 | 0.36 | -0.49 | -0.07 | -0.38 | 0.24 | -0.84 | 0.36 | -0.21 | 0.04 |
| CN[C@@H]1[C@H](O)[C@H](NC)[C@H]2O[C@@]3(O)C(=O)C[C@@H](C)O[C@H]3O[C@@H]2[C@H]1O [Spectinomycin 2HCl] | 12.6 ± 0.18 | -0.2 | -1.34 | 0.77 | -0.16 | – | 0.25 | 0.51 | -0.34 | 0.02 | -0.57 | -0.21 | -0.18 | -0.32 | -0.79 | – |
| C[C@H]1[C@H](NC(=O)/C(=N\OC(C)(C)C(=O)O)c2csc(N)n2)C(=O)N1S(=O)(=O)O [Aztreonam] | 12.5 ± 0.18 | -0.5 | 0.74 | – | 0.39 | 0.99 | -0.08 | 0.13 | 0.25 | 0.52 | 1.34 | -0.1 | 0.97 | 0.34 | -0.29 | 0.36 |
| CCN(Cc1ccncc1)C(=O)C(CO)c1ccccc1 (stereo unspecified) [Tropicamide] | 12.48 ± 0.099 | -0.08 | 0.34 | 0.43 | 0.14 | 0.83 | 0.5 | 0.23 | 0.16 | 0.42 | -0.45 | 0.16 | 0 | 0.01 | -0.6 | -0.12 |
| O=C1Nc2ccccc2C1=O [Isatin] | 12.3 ± 0.17 | -0.13 | -0.04 | 0.43 | 0.53 | -0.62 | 0.91 | 0.51 | -0.64 | 0.06 | -1.17 | 0.2 | -0.31 | -0.52 | 0.05 | – |
| CN(C)CCC=C1c2ccccc2CCc2ccccc21 [Amitriptyline HCl] | 12.3 ± 0.27 | 0.95 | -0.56 | -0.21 | -1.69 | -0.17 | -0.28 | -0.92 | -0.48 | -1.03 | -1.26 | -0.75 | -0.91 | -0.81 | -0.87 | -0.99 |
| CC1=C(C(=O)O)N2C(=O)[C@@H](NC(=O)[C@H](N)C3=CCC=CC3)[C@H]2SC1 [Cephradine monohydrate] | 11.9 ± 0.16 | 0.03 | -0.33 | 1.31 | 0.27 | -0.77 | 0.11 | 0.58 | -0.62 | -0.12 | 0.11 | -0.61 | -0.79 | 0.01 | -0.1 | – |
| Oc1c(Br)cc(Br)c2cccnc12 [Broxyquinoline] | 14.7 ± 0.16 | -16.8 | 0.17 | -3.11 | 6.62 | 5.88 | 16.9 | 6.77 | – | 27.1 | 49.4 | 15.8 | 12.8 | 44.9 | 11.6 | 27.7 |
| CC(C)(C)CC(C)(C)c1ccc(OCCOCC[N+](C)(C)Cc2ccccc2)cc1 [Benzethonium Chloride] | 11.7 ± 0.27 | 0.89 | -0.55 | – | -0.86 | -0.72 | 0.13 | – | -0.38 | -0.61 | -0.12 | -0.76 | 0.65 | 0.07 | 0.3 | -1.27 |
| C[C@@H](c1ncncc1F)[C@](O)(Cn1cncn1)c1ccc(F)cc1F [Voriconazole] | 11.9 ± 0.18 | -11.6 | -2.55 | -0.12 | 1.96 | 1.93 | 9.96 | – | 6.37 | 16.6 | 41.5 | 14.4 | 5.58 | 16.5 | 12.8 | – |
| NC(=O)N1c2ccccc2CC(=O)c2ccccc21 [Oxcarbazepine] | 12.4 ± 0.25 | 0.37 | -0.68 | 0.16 | -0.37 | 0.14 | 0.16 | 0.07 | -0.1 | -0.11 | -1.13 | 0.19 | 0.55 | – | -0.49 | – |
| O=C(O)CCCCCCCC(=O)O [Azelaic acid] | 12.4 ± 0.2 | -0.32 | -0.32 | 0.62 | 1.26 | 0.3 | 0.63 | -0.2 | -0.5 | 0.77 | -0.07 | 0.47 | – | 1.13 | 0.43 | -0.04 |
| COC(=O)Nc1nc2cc(C(=O)c3ccc(F)cc3)ccc2[nH]1 [Flubendazole] | 12.19 ± 0.12 | 0.01 | 0.41 | -0.99 | -0.32 | – | – | -0.47 | 0.98 | 0.3 | -0.42 | 0.06 | 0.68 | -0.02 | 1.19 | 0.64 |
